{"source": "PubChem BioAssay AID1850", "about": "(Southern Research Specialized Biocontainment Screening …, 2009)", "note": "Among all 310,000 compounds or so, about 1,000 (0.32%) were called active. How the calls were made is not given here. Not all results are given here. Results with a measured potency or affinity are listed apart.", "data": [{"test": "PhoP regulon inhibitors, Salmonella typhi PhoP promoter GFP reporter, confirmatory (AID 1850);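 further: 0% = induced wells with vehicle and 100% = uninduced wells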", "conditions": "fluorescence, 4 h, at 50 µM, hits give high values", "values": [{"smiles": "COc1ccccc1/C=N/NC(=O)c1nnn(-c2nonc2N)c1CSC1=NCCS1", "inhibition": "-3.46% (inactive)"}, {"smiles": "COc1cc(/C=C/C(=O)Nc2ccncc2)cc(OC)c1OC", "inhibition": "9.98% (inactive)"}, {"smiles": "Cc1nn(-c2ccccc2)c(N2CCCC2)c1/C=N/NC(=O)c1cc(-c2cccs2)nc2ccccc12", "inhibition": "-12.2% (inactive)"}, {"smiles": "CCOC(=O)C1(CCCc2ccccc2)CCN(C(=O)CCN2CCCCC2=O)CC1", "inhibition": "-9.1% (inactive)"}, {"smiles": "O=C(c1ccc(COc2ccccc2Cl)o1)N1N=C(C(F)F)CC1(O)C(F)F", "note": "(stereo unspecified)", "inhibition": "-0.36% (inactive)"}, {"smiles": "Cc1ccc(C(O)P(=O)(Oc2ccccc2)Oc2ccccc2)cc1", "note": "(stereo unspecified)", "inhibition": "-35.5% (inactive)"}, {"smiles": "COc1ccc(NC(=O)CCN2C(=O)C3CC=C(Cl)CC3C2=O)cc1", "note": "(stereo unspecified)", "inhibition": "-3.04% (inactive)"}, {"smiles": "C#CCOCCOCCOCCNc1nc(N2CCN(C(=O)CCCCCCCCCCNC(=O)Cn3cc(C[C@@H](C)O)nn3)CC2)nc(N2CCN(C(=O)CCCCCCCCCCNC(=O)[C@H](CCCCN)n3cc(C[C@@H](C)CC)nn3)CC2)n1", "inhibition": "14.8% (inactive)"}, {"smiles": "C#CCOCCOCCOCCNc1nc(N2CCN(C(=O)CCCCCCCCCCNC(=O)[C@@H](CCC(=O)O)n3cc(CCCCCN)nn3)CC2)nc(N2CCN(C(=O)CCCCCCCCCCNC(=O)[C@H](CO)n3cc(CCCCCN)nn3)CC2)n1", "inhibition": "-6.21% (inactive)"}, {"smiles": "C#CCOCCOCCOCCNc1nc(N2CCN(C(=O)CCCCCCCCCCNC(=O)[C@H](CO)n3cc(CCCSC)nn3)CC2)nc(N2CCN(C(=O)CCCCCCCCCCNC(=O)[C@H](CCCN=C(N)N)n3cc(C[C@@H](C)CC)nn3)CC2)n1", "inhibition": "25.4% (inactive)"}, {"smiles": "C#CCOCCOCCOCCNc1nc(N2CCN(C(=O)CCCCCCCCCCNC(=O)[C@H](CO)n3cc(CCCSC)nn3)CC2)nc(N2CCN(C(=O)CCCCCCCCCCNC(=O)[C@H](CCCCN)n3cc(C[C@@H](C)CC)nn3)CC2)n1", "inhibition": "-5.02% (inactive)"}, {"smiles": "C#CCOCCOCCOCCNc1nc(N2CCN(C(=O)CCCCCCCCCCNC(=O)[C@@H](CCC(=O)O)n3cc(CCCCCN)nn3)CC2)nc(N2CCN(C(=O)CCCCCCCCCCNC(=O)[C@H](CCCCN)n3cc(C[C@@H](C)CC)nn3)CC2)n1", "inhibition": "-7.23% (inactive)"}, {"smiles": "C#CCOCCOCCOCCNc1nc(N2CCN(C(=O)CCCCCCCCCCNC(=O)[C@@H](CCC(=O)O)n3cc(CCCCCN)nn3)CC2)nc(N2CCN(C(=O)CCCCCCCCCCNC(=O)[C@H](CO)n3cc(CCCSC)nn3)CC2)n1", "inhibition": "-11.4% (inactive)"}, {"smiles": "CC1CCCN(C(=O)C23CCC(C)(C(=O)C2)C3(C)C)C1", "note": "(stereo unspecified)", "inhibition": "-4.73% (inactive)"}, {"smiles": "COc1cc(CCC(=O)N2CC(C)OC(C)C2)cc(OC)c1OC", "note": "(stereo unspecified)", "inhibition": "-14.2% (inactive)"}, {"smiles": "CC(C)CN(C(=O)CN(C)C(=O)c1ccco1)c1c(N)n(CC(C)C)c(=O)[nH]c1=O", "inhibition": "-1.06% (inactive)"}, {"smiles": "Cc1cc2oc(=O)cc(Cn3ncc(Cl)c(Cl)c3=O)c2cc1Cl", "inhibition": "-3.81% (inactive)"}, {"smiles": "Cc1cccc(OCCNc2cc(N3CCN(C)CC3)ccc2[N+](=O)[O-])c1", "inhibition": "-4.31% (inactive)"}, {"smiles": "COC(=O)[C@@H](NC(=O)c1ccccc1)[C@@H](C)O", "inhibition": "-3.17% (inactive)"}, {"smiles": "COc1cccc(CN2CC(C(=O)NC3CCC3)CCC2=O)c1", "note": "(stereo unspecified)", "inhibition": "-3.12% (inactive)"}, {"smiles": "C/C(=N\\Nc1ccccc1Cl)c1ccc(-n2ccnc2)cc1", "inhibition": "7.81% (inactive)"}, {"smiles": "CCCCOC(=O)c1ccc(NC(=O)COC(=O)CSc2nc(C)cc(C)n2)cc1", "inhibition": "-5.18% (inactive)"}, {"smiles": "CNCCC1Sc2ccccc2Oc2ccccc21", "note": "(stereo unspecified)", "inhibition": "10.6% (inactive)"}, {"smiles": "CN(C)CCC1Sc2ccccc2Oc2ccccc21", "note": "(stereo unspecified)", "inhibition": "-1.34% (inactive)"}, {"smiles": "COc1ccccc1NC(=O)CSc1nnc(CCC(=O)Nc2ccccc2F)n1C", "inhibition": "-5.48% (inactive)"}, {"smiles": "Cc1ccc(C(=O)Nn2cnnc2)cc1", "inhibition": "-11.2% (inactive)"}, {"smiles": "CCOC(=O)C1C(c2cccs2)NC(=O)N(C)C1(O)C(F)(F)F", "note": "(stereo unspecified)", "inhibition": "-2.14% (inactive)"}, {"smiles": "COc1cc(C2NC(=O)NC(O)(C(F)(F)F)C2C(=O)c2cccs2)ccc1O", "note": "(stereo unspecified)", "inhibition": "-4.52% (inactive)"}, {"smiles": "O=C1NC(c2ccncc2)C(C(=O)c2cccs2)C(O)(C(F)(F)F)N1", "note": "(stereo unspecified)", "inhibition": "2.95% (inactive)"}, {"smiles": "O=C1NC(c2ccccc2)C(C(=O)c2cccs2)C(O)(C(F)(F)F)N1", "note": "(stereo unspecified)", "inhibition": "0.79% (inactive)"}, {"smiles": "CCc1nnc(NC(=O)CN2CCN(CC)CC2)s1", "inhibition": "-8.02% (inactive)"}, {"smiles": "Nc1c2ccccc2nc2ccccc12", "inhibition": "17.1% (inactive)"}, {"smiles": "Cc1cccc2nc3ccccc3cc12", "inhibition": "-7.86% (inactive)"}, {"smiles": "COCCNC(=O)c1ccc(CN2CCC(Cc3ccccc3)CC2)cc1", "inhibition": "-1.7% (inactive)"}, {"smiles": "CCOC(=O)C1CCN(C(=O)c2ccccc2NS(=O)(=O)c2ccc(C)cc2)CC1", "inhibition": "-7.2% (inactive)"}, {"smiles": "CC(Sc1nnc(N)s1)C(=O)Nc1ccc2c(c1)OCCO2", "note": "(stereo unspecified)", "inhibition": "-3.64% (inactive)"}, {"smiles": "CCCNC(=O)Cn1cnc([N+](=O)[O-])n1", "inhibition": "-4.49% (inactive)"}, {"smiles": "O=[N+]([O-])c1ccc(C(O)C(CO)NC(=S)Nc2ccccc2)cc1", "note": "(stereo unspecified)", "inhibition": "11.5% (inactive)"}, {"smiles": "O=C(O)CC(Cc1ccc(Cl)cc1)C(=O)Nc1ccc([N+](=O)[O-])cc1", "note": "(stereo unspecified)", "inhibition": "-5.39% (inactive)"}, {"smiles": "CCOC(=O)C(NC(C)=O)C(O)c1ccc([N+](=O)[O-])cc1", "note": "(stereo unspecified)", "inhibition": "3.41% (inactive)"}, {"smiles": "O=C(Cc1ccccc1)NC(C(=O)O)C(O)c1ccc([N+](=O)[O-])cc1", "note": "(stereo unspecified)", "inhibition": "3.65% (inactive)"}, {"smiles": "CC(Cc1ccccc1)NC(=O)Cc1ccc([N+](=O)[O-])cc1", "note": "(stereo unspecified)", "inhibition": "-4.09% (inactive)"}, {"smiles": "NC(CO)C(O)c1ccc([N+](=O)[O-])cc1", "note": "(stereo unspecified)", "inhibition": "-4.54% (inactive)"}, {"smiles": "Cc1ccc([N+](=O)[O-])cc1S(=O)(=O)NCc1cccnc1", "inhibition": "-0.437% (inactive)"}, {"smiles": "COc1ccc(CC(=O)NC(C)C2COc3ccccc3O2)cc1OC", "note": "(stereo unspecified)", "inhibition": "0.47% (inactive)"}, {"smiles": "O=C(NNS(=O)(=O)c1ccc(Cl)cc1)c1cccc(S(=O)(=O)N2CCOCC2)c1", "inhibition": "6.08% (inactive)"}, {"smiles": "CC1CCN(C2CC(=O)N(c3ccccc3)C2=O)CC1", "note": "(stereo unspecified)", "inhibition": "-1.51% (inactive)"}, {"smiles": "CC1(C)Cc2cccc(OCC(=O)OCC(=O)NCc3ccc(F)cc3)c2O1", "inhibition": "5.2% (inactive)"}, {"smiles": "CC1(NC(=O)c2cccc(S(=O)(=O)N3CCN(c4ccccc4)CC3)c2)CCS(=O)(=O)C1", "note": "(stereo unspecified)", "inhibition": "-4.48% (inactive)"}, {"smiles": "CN1CC(C(=O)c2ccc(Cl)cc2)C(c2ccccc2)C1", "note": "(stereo unspecified)", "inhibition": "-0.32% (inactive)"}, {"smiles": "CN1CC(C(=O)c2ccc(Cl)cc2)C(c2ccccc2F)C1", "note": "(stereo unspecified)", "inhibition": "-5.31% (inactive)"}]}]}
